# High-throughput results: PubChem BioAssay, National Center for Advancing Translational Sciences (NCATS)
# This excerpt belongs to a sample that is enriched for hits.
# MBNL1 CUG block: MBNL1-poly(CUG) RNA binding inhibition; TR-FRET MBNL1-His/biotin-(CUG)12 binding, 665/545 ratio; Potency, µM (titrated, usually from 57.5 µM), inactives show at the highest dose activity change, negative = inhibition, most hits filed as inhibitors; 280,000 tested, 0.036% active; AID 2675; active means well fitted inhibition curve with a large enough effect in the signal ratio, with a control signal flat, not every such curve was filed as active; inconclusive means small, poorly fitted or top-dose-only effect, or effect the other way, or a change in a side signal; inactive means no such curve, though single readings can be large or run the other way; the % refers to the signal ratio; further: potency means the concentration at half of the fitted maximal effect; on the % scale 0 is the no-effect control and ±100 the full control effect
# Target sequence (Q9NR56 whole entry, looked up): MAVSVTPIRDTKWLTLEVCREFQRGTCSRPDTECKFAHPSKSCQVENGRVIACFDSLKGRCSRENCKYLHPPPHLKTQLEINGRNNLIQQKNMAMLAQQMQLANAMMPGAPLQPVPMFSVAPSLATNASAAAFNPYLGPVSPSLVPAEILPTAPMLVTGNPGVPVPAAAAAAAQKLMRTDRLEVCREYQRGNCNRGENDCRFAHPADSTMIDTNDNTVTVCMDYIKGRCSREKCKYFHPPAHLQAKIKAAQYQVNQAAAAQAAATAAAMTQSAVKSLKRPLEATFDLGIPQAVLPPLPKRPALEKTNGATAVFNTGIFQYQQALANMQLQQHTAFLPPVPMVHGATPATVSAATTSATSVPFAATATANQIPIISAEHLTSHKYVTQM
#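 His-tagged MBNL1 binding to biotinylated (CUG)12 RNA was measured by TR-FRET using terbium anti-His antibody (0.055 ng/ul final) and streptavidin-XL665 (5 nM final). Compounds were titrated 92 nM to 58 uM; 60 min at room temperature.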
# NPSR antagonist: blocks cAMP signaling of the human neuropeptide S receptor; 220,000 tested, 1% active; Q6W5P4; CHO-NPSR cells, cAMP TR-FRET, antagonist mode; Potency, µM (series often up to 38.3 µM), inactives show at the highest dose activity change, negative = inhibition, most hits filed as inhibitors; further: potency means the concentration at half of the fitted maximal effect; on the % scale 0 is the no-effect control and ±100 the full control effect; nearly all actives have a fitted effect of over 50% in size
# Target sequence (Q6W5P4 whole entry, looked up): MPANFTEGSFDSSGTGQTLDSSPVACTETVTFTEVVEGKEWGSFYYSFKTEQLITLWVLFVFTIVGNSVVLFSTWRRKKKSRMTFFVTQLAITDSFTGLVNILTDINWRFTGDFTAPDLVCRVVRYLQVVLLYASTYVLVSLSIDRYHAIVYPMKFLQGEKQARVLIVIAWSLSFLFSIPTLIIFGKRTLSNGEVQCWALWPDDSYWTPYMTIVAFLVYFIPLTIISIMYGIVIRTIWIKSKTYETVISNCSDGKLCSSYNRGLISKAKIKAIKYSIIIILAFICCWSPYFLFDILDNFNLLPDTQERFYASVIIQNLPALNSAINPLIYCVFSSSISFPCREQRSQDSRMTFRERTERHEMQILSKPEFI
# Tb PFK inh: inhibitors of T. brucei phosphofructokinase. O15648. T. brucei PFK, ADP-Glo luminescence. Potency, µM (highest dose often 57.5 µM), for inactives: top-dose activity, negative = inhibition, most hits filed as inhibitors. 330,000 tested, 0.17% active;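 further: potency means the concentration at half of the fitted maximal effect; 0% = uninhibited 1x PFK enzyme wells and -100% = no-enzyme wells; nearly all actives have a fitted effect of over 60% in size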
#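 PFK 1.25 nM, F6P 0.5 mM, ATP 0.1 mM, 0.1 M TEA pH 8.0, 5 mM MgCl2, 0.01% Tween20, 0.1% BSA; 45 min RT. ADP-Glo readout. qHTS titration up to 57 uM; curves fitted, compounds curve-classed.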
# RGS12 GoLoco inh: blocks human Gai1 binding to RGS12 GoLoco peptide, red readout; Gai1:RGS12 GoLoco peptide FP, rhodamine, 10 min; AID 880; Potency, µM (titrated, usually from 61.6 µM), without a hit: top-dose activity, negative = inhibition, most hits filed as inhibitors; P63096; 230,000 tested, 0.44% active; active means well fitted inhibition curve with a large enough effect, not every such curve was filed as active; inactive means no such curve, though single readings can be large or run the other way; further: potency means the concentration at half of the fitted maximal effect; on the % scale 0 is the no-effect control and ±100 the full control effect; nearly all actives have a fitted effect of over 30% in size
# IMPase Li inh: IMPase inhibition in cells with lithium potentiation; 210,000 tested, 0.35% active; Potency, µM (highest dose often 59.4 µM), for inactives: top-dose activity, negative = IMPase inhibition, actives largely listed as inhibitors; AID 1457; CHO-M1 cells, IP1 TR-FRET (IP-One), carbachol + lithium;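 further: IP1 builds up when IMPase is blocked and the TR-FRET signal falls; potency means the concentration at half of the fitted maximal effect; plate controls were basal vehicle for no effect and high inhibitor control for full effect; nearly all actives have a fitted effect of over 50% in size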
#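 CHO cells stably expressing M1 receptor (2000/well, cultured 16–30 h) treated 30 min at 37C with compound plus low lithium. Cytosolic IP1 by TR-FRET (665/620 ratio and 620 channel) after 10 min lysis; AC50 by Hill fit.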
# MBNL1 TRFRET: MBNL1-poly(CUG) RNA binding inhibition confirmed | 140 tested, 50% active | shares compounds with MBNL1 CUG block | Potency, µM (doses to about 57.6 µM), for the others: at the highest dose activity change, negative = inhibition, usual class: inhibitors | AID 493199 | TR-FRET MBNL1-His / biotin-(CUG)12 binding, 60 min
# MBNL1-CUG Alpha: MBNL1-CUG RNA binding inhibition, AlphaScreen validation. shares compounds with MBNL1 CUG block. AlphaScreen MBNL1-His / biotin-(CUG)12 binding. Potency, µM (doses to about 57.7 µM), inactives show top-dose activity, negative = inhibition, hits mostly inhibitors. 140 tested, 30% active. AID 493205
# MBNL1 HTRF CS: MBNL1-CUG RNA binding inhibitor counterscreen activity; shares compounds with MBNL1 CUG block; His-Menin/biotin-MLL peptide TR-FRET counterscreen; Potency, µM (top dose mostly 57.6 µM), for the others: at the highest dose activity, negative = inhibition, usual class: inhibitors; 120 tested, 20% active; AID 651843
# The depositor's hits bear a star; ? = inconclusive; / = no result shown; [ ] = dose if it differs, or a comment. Unless noted, the call rests on the fitted dose curve; in most records, active means well fitted curve in the direction sought with a large enough effect; inconclusive means small, poorly fitted or top-dose-only effect, or another doubt; inactive means no such curve, though single readings can be large; an effect the other way counts as inactive or inconclusive.
SMILES,MBNL1 CUG block,NPSR antagonist,Tb PFK inh,RGS12 GoLoco inh,IMPase Li inh,MBNL1 TRFRET,MBNL1-CUG Alpha,MBNL1 HTRF CS
O=C(NC1CCCCC1)c1ccccc1NC(=O)C1CC(=O)N(c2ccc(Cl)cc2)C1 (stereo not drawn),15.8µM*,0.7%[46.1 µM],-0.9%,-0.6%,4.4%,19.5%,?,0.0%
CC(=O)Nc1nc(-c2ccc(Cl)cc2)nc(C)c1C(C)=O,25.1µM*,?,?,12.4%,12.4%[38.3 µM],?,?,?
O=C(CSc1cccc[n+]1[O-])c1cc2ccccc2o1,?,7.94µM*,-9.6%,65.4%,-0.3%[38.3 µM],/,/,/
COCCC(=O)N1CCC(Oc2ccc(C(=O)NCCCC3CCCC3)cc2)CC1,-9.3%,/,1.3%,/,/,/,/,/
CC1(C)CCC2=C(O1)c1ccccc1C(=O)C2=O,?,?,/,-3.8%,25.3%,?,20µM*,/
CCOC(=O)CCCCC(=O)c1[nH]c(=O)[nH]c1CN1CCOCC1,2.24µM*,-5.5%[46.1 µM],2.4%,-6.6%,-2.7%[38.3 µM],4.11µM*,0.919µM*,16.3µM*
Cc1cc(N2CCN(C)CC2)nc2ccc(NC(=S)NCCN3CCc4ccccc4C3)cc12,25.1µM*,-41.0%,9.8%,4.4%,11.1%,-20.0%,-25.4%,-18.6%
O=C(/C=C/c1cccs1)Nc1scc(-c2ccccc2)c1C(=O)O,/,-5.2%,?,160.4%,-0.4%,20.6µM*,13µM*,9.7%
CCOC(=O)CCCCC(=O)c1[nH]c(=O)[nH]c1C[n+]1ccccc1,31.6µM*,25.2%,-4.3%,-4.0%,-4.2%,16.3µM*,3.26µM*,?
CCOC(=O)CCCCC(=O)c1[nH]c(=O)[nH]c1CSc1nc(C)cc(C)n1,31.6µM*,-9.3%[46.1 µM],-1.0%,0.7%,-5.7%[38.3 µM],25.9µM*,4.11µM*,-22.3%
COc1ccc2c(c1)CC(C(=O)Nc1ccc(Cl)cc1)/C(=N/O)O2 (stereo not drawn),4.2%,/,-2.1%,/,/,/,/,/
O=C(O)C1Nc2c(O)cccc2C2C=CCC12 (stereo not drawn),/,-7.2%[46.1 µM],?,61.2%,1.4%,10.3µM*,2.06µM*,5.4%
O=C(NC1(O)C(=O)c2ccccc2C1=O)c1ccccc1,/,6.1%[46.1 µM],12.5%,2.5%,22.6%[38.3 µM],20.6µM*,13µM*,0.6%
CN(CC(=O)Nc1sccc1C#N)C1CCCCC1,28.2µM*,3.4%[46.1 µM],-3.1%,123.9%,11.5%,-22.3%,-0.5%,0.4%
CC1CC(C)CN(S(=O)(=O)c2ccc(C(=O)Nc3sccc3C(N)=O)cc2)C1 (stereo not drawn),27.8%,?,-0.4%,20.2%,32.2%[38.3 µM],/,/,/
N#Cc1c(-c2cccc(Br)c2)cc(-c2cccnc2)nc1N,/,-29.5%,0.5%,69.0%,?,/,/,/
COc1ccccc1C(=O)C1CCCN(C(=O)c2cnn(C(C)C)c2)C1 (stereo not drawn),-2.7%,/,-1.3%,/,/,/,/,/
CC1CN(C(=O)C2CC(=O)N(c3ccc(Cl)cc3)C2)CC(C)O1 (stereo not drawn),0.5%,/,-6.5%,/,/,/,/,/
COCCNC(=O)C(c1cccs1)N(C(=O)Cn1nnc2ccccc21)c1ccc(OC)cc1 (stereo not drawn),28.2µM*,?,-6.2%,-8.6%,21.8%,-3.6%,-11.2%,2.1%
COc1ccc(-c2nc(SCC(=O)Nc3cc(C)on3)n[nH]2)cc1,39.8µM*,-7.6%[46.1 µM],-5.7%,8.3%,17.5%[38.3 µM],16.3µM*,-8.6%,?
NCCCC(N)CC(=O)NC1CNC(=O)C(C2CC(O)N=C(N)N2)NC(=O)/C(=C/NC(N)=O)NC(=O)C(CO)NC(=O)C(CO)NC1=O (stereo not drawn),/,/,/,8.5%,/,?,?,/
C[C@@H]1NC(=O)[C@@H](N)CNC(=O)[C@H](C2CCNC(N)=N2)NC(=O)/C(=C/NC(N)=O)NC(=O)[C@H](CNC(=O)C[C@@H](N)CCCN)NC1=O (stereo partly drawn),/,/,/,/,/,/,/,-11.0%
Cc1cc(NS(=O)(=O)c2ccc(NC(=O)c3ccccc3C)cc2)no1,-0.8%,/,0.4%,/,/,/,/,/
N#Cc1c(N)nc(SCC(=O)NCCc2ccccc2)c(C#N)c1-c1cccs1,134.3%,?,-1.8%,0.2%,?,?,-2.7%,-0.3%
COc1ccc(C(=O)N/C(=C\c2cn(C)c3ccccc23)C(=O)N2CCN(C)CC2)cc1OC,11.2%,/,-0.3%,/,/,/,/,/
SMILES,MBNL1 CUG block,NPSR antagonist,Tb PFK inh,RGS12 GoLoco inh,IMPase Li inh,MBNL1 TRFRET,MBNL1-CUG Alpha,MBNL1 HTRF CS
CCOC(=O)CCCCC(=O)c1[nH]c(=O)[nH]c1CSc1nc(C)cc(=O)[nH]1,1.78µM*,-15.8%[46.1 µM],-2.0%,-15.3%,32.4%[38.3 µM],0.517µM*,0.073µM*,3.66µM*
O=C(c1cc2sccc2n1Cc1ccccc1)N1CCCc2ccccc21,0.7%,?,22.3%,-7.6%,30.1%[38.3 µM],/,/,/
O=C(N/N=C/c1cccc(OCc2ccccc2)c1)c1cccs1,10.8%,?,0.6%,11.8%,2.3%[38.3 µM],/,/,/
OC(COc1ccccc1CNCc1cccnc1)CN1CCc2ccccc2C1 (stereo not drawn),12.6µM*,3.4%,-6.1%,8.3%,8.4%,16.3µM*,?,?
COc1ncc2nc(-c3ccccc3)c(=O)n(CCc3ccccc3)c2n1,/,/,/,-5.1%,5.9%,/,/,/
COCC(=O)N1CCC(Oc2ccc(C(=O)N3CCN(C)C[C@@H]3C(C)C)cc2)CC1,3.2%,/,-0.2%,/,/,/,/,/
O=C(Nc1ccccc1)C1=C(c2ccccc2)S(=O)(=O)CCS1(=O)=O,-3.1%,?,?,118.4%,22.2%,/,/,/
NC(=O)C1CCN(CCC(=O)Nc2ccc(F)c(F)c2)CC1,-5.0%,/,-2.4%,/,/,/,/,/
Cc1ccc(-c2c(C#N)c(N)n(-c3ccc(C)cc3)c(=O)c2C#N)cc1,74.8%,-11.3%[46.1 µM],-0.4%,8.4%,?,/,/,/
COc1ccc(N2CCN(CC(=O)Nc3ccc(-n4cnnn4)cc3)CC2)cc1,-6.9%,-2.2%[46.1 µM],-3.9%,-10.7%,-0.2%,-0.5%,?,1.5%
